Assay outcomes deposited in PubChem by several laboratories.
CYP2C9 act: human CYP2C9 activators, primary screen, biochemical, luminescence | Cytochrome P450 2C9 (Homo sapiens), P11712 | recombinant CYP2C9, luciferin-H conversion; hits give high values; factor 1 = untreated enzyme, 0 = blocked | activation factor at 5 µM | 1.4% of 96,000 active;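 active = activation factor of 2 or more for CYP2C9 at a 5 µM dose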;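 also: 0 = sulfaphenazole-blocked wells and 1 = vehicle-only wells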
CYP2C19 inhib: blockers of cytochrome P450 2C19 activity – biochemical, luminescence, ADME assay, primary screen | 21% of 96,000 active | CYP2C19 Supersomes, luciferin-H EGE luminescence, 30 min | P33261 | inhibition, % at 5 µM | AID 778, 2007;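 active = CYP2C19 inhibition above a set limit at 5 µM in the primary screen, cut at about 50% in these data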;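 also: plate controls were negative control wells for no effect and 2.5 mM tranylcypromine positive control for full effect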
Target sequence (P33261 whole entry, looked up): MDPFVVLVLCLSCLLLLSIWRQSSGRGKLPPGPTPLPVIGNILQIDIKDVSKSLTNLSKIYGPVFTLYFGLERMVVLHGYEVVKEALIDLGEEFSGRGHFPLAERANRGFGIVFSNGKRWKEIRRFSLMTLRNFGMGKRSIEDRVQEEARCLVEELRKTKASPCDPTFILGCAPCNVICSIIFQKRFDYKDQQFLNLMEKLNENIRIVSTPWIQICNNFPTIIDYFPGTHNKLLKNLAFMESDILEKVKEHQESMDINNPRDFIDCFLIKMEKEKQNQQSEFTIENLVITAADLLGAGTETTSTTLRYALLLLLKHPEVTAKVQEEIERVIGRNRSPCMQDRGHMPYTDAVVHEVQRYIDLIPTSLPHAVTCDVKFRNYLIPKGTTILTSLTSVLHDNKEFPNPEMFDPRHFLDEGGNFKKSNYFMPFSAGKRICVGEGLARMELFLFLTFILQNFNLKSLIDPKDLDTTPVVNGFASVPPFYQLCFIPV
CYP2C19 activ: human CYP2C19 activators, primary screen, biochemical, luminescence; 96,000 tested, under 10 active; recombinant CYP2C19, luciferin-H EGE luminescence; hits give high values; 0 = fully inhibited enzyme, 1 = untreated enzyme; Cytochrome P450 2C19 (Homo sapiens), P33261; activation factor at 5 µM;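 active = activation factor of at least 2 at 5 µM in the primary screen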;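 also: 0 = wells with 2.5 mM tranylcypromine and 1 = vehicle-only wells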
CYP2C9 inh: blockers of cytochrome P450 2C9 activity – biochemical, luminescence, ADME assay, primary screen. P11712. CYP2C9 Supersomes, luciferin-H conversion. inhibition, % at 5 µM. 20% of 96,000 active. AID 777, 2007;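 active = blocking of liver enzyme CYP2C9 beyond about 50% at 5 µM, limit read from the data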
sEH inhibitor: soluble epoxide hydrolase inhibitors, primary screen, biochemical, human sEH; 0.34% of 91,000 active; inhibition, % at 2 µM; AID 707, 2007; Bifunctional epoxide hydrolase 2 (Homo sapiens), P34913; recombinant human sEH enzymatic activity assay; in the data active = inhibition above about 80%
sEH activator: soluble epoxide hydrolase activators, primary screen, biochemical, human sEH; purified human sEH enzymatic activity, activator screen; activation, % at 2 µM; 0.04% of 91,000 active; in the data active = activation above about 37%
* marks the source's active call; other numbers are inactive results; x = not tested or not shown. Shown are actives, neighbours in structure and some others; about 27% of the full set was active somewhere.

SMILES	CYP2C9 act	CYP2C19 inhib	CYP2C19 activ	CYP2C9 inh	sEH inhibitor	sEH activator
CCCc1nnc(NC(=O)CN2C(=O)c3ccccc3C2=O)s1	0.9	-14	1.1	9	-9	8
O=C(CSc1ccc(Cl)cc1)Nc1cccc(NC(=O)c2ccco2)c1	0.2	39	0.6	77*	1	0
Cc1ccc(C(=O)NCC2CCCO2)cc1N1CCCC1=O (stereo unspecified)	1.1	-4	1	-6	-22	21
FC(F)(F)c1ccc(Oc2ccc3c(C(F)(F)F)cc(C(F)(F)F)nc3n2)cc1	1	-4	1	2	6	-8
CCOC(=O)c1snc(-c2ccc(F)cc2)c1N	0.9	33	0.7	9	-1	1
CC1CCN(C(=O)c2ccc(NC(=O)C3CCCO3)cc2)CC1 (stereo unspecified)	0.9	-2	1	10	x	x
C=CCOCCN1C(=O)C2C(c3ccccc3)C=CC(c3ccccc3)C2C1=O (stereo unspecified)	0.6	66*	0.3	40	5	-3
C=CCn1c(SCCCc2ccccc2)nc2c1c(=O)[nH]c(=O)n2C	0.4	76*	0.2	63*	x	x
CN1CCN(CCCNC(=O)c2cc3c(-c4ccc(Cl)cc4)nn(C)c3s2)CC1	0.9	-2	1	13	-2	1
O=C(COC(=O)[C@@H]1CCCN1C(=O)c1cccs1)NCCc1ccccc1	0.8	60*	0.4	19	4	-2
CCc1cc2c(N[C@@H](C)C(=O)O)ncnc2s1	1	7	0.9	0	-10	12
CCOc1ccccc1C(=O)NC1CC2CCCC(C1)N2Cc1nnnn1Cc1ccco1 (stereo unspecified)	0	88*	0.1	98*	-7	8
FC(F)(F)c1cccc(N2CCN(Cc3ccoc3)CC2)c1	0.5	67*	0.3	54*	-10	10
CN(C1CCS(=O)(=O)C1)S(=O)C12CC3CC(CC(C3)C1)C2 (stereo unspecified)	x	x	x	x	-2	3
COc1ccc(-c2nnc(SCC(=O)/C(C#N)=C(\C)N)o2)cc1	0.6	26	0.7	41	x	x
Cc1ccc(NC(=O)CCSc2nnc(-c3ccco3)o2)cc1	1	21	0.8	4	24	-25
O=S(=O)(c1cccs1)N1CCN(CC(O)COC2CCCc3ccccc32)CC1 (stereo unspecified)	0.4	34	0.7	62*	-6	5
CSCC[C@H](NC(=O)c1ccc(Cl)c(S(=O)(=O)N2CCCC2)c1)c1nc2ccccc2[nH]1	0.3	59*	0.4	68*	11	-10
COCCCNCCOc1cc(C(C)C)ccc1C	1	10	0.9	0	-2	0
Cc1cccc(N2CCN(C(=O)c3ccc4nc(-c5ccco5)c(-c5ccco5)nc4c3)CC2C)c1 (stereo unspecified)	0.5	49	0.5	52*	12	-9
CCCCCCC1CC(CSC(=N)N)OC1=O (stereo unspecified)	1	79*	0.2	3	2	-2
Clc1ccccc1OCCN1CCCCC1	1	44	0.6	3	6	-5
Cc1nc2ccc(C(=O)N3CCN(c4ccccn4)CC3)cc2s1	0.9	8	0.9	7	3	-3
Cn1c(=O)[nH]c(=O)c2c1nc(CN1CCN(c3cccc(Cl)c3)CC1)n2Cc1ccccc1Cl	0.3	2	1	73*	x	x
Brc1cccc(OCCn2ccnc2)c1	0.4	93*	0.1	64*	-19	19
SMILES	CYP2C9 act	CYP2C19 inhib	CYP2C19 activ	CYP2C9 inh	sEH inhibitor	sEH activator
CCN(CC(=O)NC(C)C)Cc1nc2sc3c(c2c(=O)[nH]1)CCC3	0.6	44	0.6	37	3	-3
CCOC(=O)c1ccc(NC(=O)Nc2cc(C)on2)cc1	1.1	-6	1.1	-8	9	-9
COc1ccc(CNC(=O)c2cc3c(=O)n4ccccc4nc3n(Cc3ccco3)c2=N)cc1	x	x	x	x	1	-1
CC(C)NS(=O)(=O)c1ccc(OCC(=O)Nc2ccc(F)cc2F)cc1	0.5	43	0.6	50*	15	-13
Cc1ccc(/C=C/C(=O)C2C(=O)c3ccccc3C2=O)cc1	0	-6	1.1	99*	2	-4
CCOc1cc(CNCc2ccncc2)cc(Br)c1OCc1ccc(F)cc1	0.1	80*	0.2	91*	1	-1
COC(=O)c1nnn(CC(=O)Nc2cc(Cl)ccc2C)c1C(=O)OC	0.5	55*	0.4	54*	0	1
Cc1ccc(CCNS(=O)(=O)c2ccc(C)cc2)cc1	0.4	52*	0.5	55*	-1	2
CCOC(=O)c1[nH]c2ccc(OC)cc2c1NC(=O)CCN1CCCC(C)C1 (stereo unspecified)	1	-8	1.1	-2	x	x
CC(C)Sc1nc(N2CCOCC2)c2c(c1C#N)CC(C)(C)N(C)C2	0	64*	0.4	97*	8	-9
O=S(=O)(c1ccccc1)n1ccc(-c2cnc(-c3ccccc3)s2)n1	0.2	12	0.9	78*	-4	6
Cc1cc(=O)[nH]c(SCC(=O)Nc2ccc(C(=O)O)cc2)n1	0.8	14	0.9	16	12	-9
Fc1ccccc1CSc1nc2ccccc2[nH]1	0.2	100*	0	85*	-1	0
Cc1coc(C)c1C(=O)CC1(O)C(=O)Nc2cc(Cl)cc(Cl)c21 (stereo unspecified)	0.5	59*	0.4	50	1	-2
COC(=O)C1C(O)=CC(=O)CC1C (stereo unspecified)	x	x	x	x	-3	2
Cc1c(NC(=O)C(C)N2CC(C)OC(C)C2)c(=O)n(-c2ccccc2)n1C (stereo unspecified)	1.1	-8	1.1	-8	1	-3
O=C(CSc1nnc(COc2ccc3c(c2)CCCC3)o1)Nc1ccc(F)cc1	1.3	19	0.8	-26	9	-8
O=C(CN1CCN(S(=O)(=O)c2ccc(Cl)cc2)CC1)Nc1ccc(F)cc1F	0.8	27	0.7	24	-1	1
CCCN1C(=O)SC(CC(=O)Nc2ccc(Br)cc2)C1=O (stereo unspecified)	0.5	70*	0.3	52*	64	-63
C=CCNc1oc(Cc2cccc3ccccc23)nc1C#N	0.4	100*	0	65*	-6	10
CCOC(=O)c1ccc2nc3c(cc2c1)CCS3	0.5	4	1	47	-5	4
COC(=O)C1=C(C)Nc2ncnn2C1c1ccccn1 (stereo unspecified)	1.2	0	1	-21	14	-14
CCOC(=O)Cn1nc(CC)c2ccccc2c1=O	1.1	-2	1	-15	-29	28
Cc1ccc2nc(SCC(=O)Nc3cc(C)on3)[nH]c2c1	0.2	76*	0.2	78*	11	-12
Cc1c(Cl)cccc1-n1c(SCC(=O)NCc2ccccc2Cl)nnc1-c1ccncc1	0.2	94*	0.1	81*	63	-63
